In the library only some 0.39% were active in any assay of this set; here they are far more common.
EPAC1 agonist = EPAC1 (human) agonism; EPAC1 agonist qHTS, biochemical assay; response scale: 100% = response to 6.5 mM cAMP; Potency, µM (top dose mostly 154 µM), inactives show at the top dose activation, most hits filed as activators; hit rate 0.073% among 360,000; AID 720707; also: nearly all actives have a fitted effect of over 60% in size
Target sequence (O95398 whole entry, looked up): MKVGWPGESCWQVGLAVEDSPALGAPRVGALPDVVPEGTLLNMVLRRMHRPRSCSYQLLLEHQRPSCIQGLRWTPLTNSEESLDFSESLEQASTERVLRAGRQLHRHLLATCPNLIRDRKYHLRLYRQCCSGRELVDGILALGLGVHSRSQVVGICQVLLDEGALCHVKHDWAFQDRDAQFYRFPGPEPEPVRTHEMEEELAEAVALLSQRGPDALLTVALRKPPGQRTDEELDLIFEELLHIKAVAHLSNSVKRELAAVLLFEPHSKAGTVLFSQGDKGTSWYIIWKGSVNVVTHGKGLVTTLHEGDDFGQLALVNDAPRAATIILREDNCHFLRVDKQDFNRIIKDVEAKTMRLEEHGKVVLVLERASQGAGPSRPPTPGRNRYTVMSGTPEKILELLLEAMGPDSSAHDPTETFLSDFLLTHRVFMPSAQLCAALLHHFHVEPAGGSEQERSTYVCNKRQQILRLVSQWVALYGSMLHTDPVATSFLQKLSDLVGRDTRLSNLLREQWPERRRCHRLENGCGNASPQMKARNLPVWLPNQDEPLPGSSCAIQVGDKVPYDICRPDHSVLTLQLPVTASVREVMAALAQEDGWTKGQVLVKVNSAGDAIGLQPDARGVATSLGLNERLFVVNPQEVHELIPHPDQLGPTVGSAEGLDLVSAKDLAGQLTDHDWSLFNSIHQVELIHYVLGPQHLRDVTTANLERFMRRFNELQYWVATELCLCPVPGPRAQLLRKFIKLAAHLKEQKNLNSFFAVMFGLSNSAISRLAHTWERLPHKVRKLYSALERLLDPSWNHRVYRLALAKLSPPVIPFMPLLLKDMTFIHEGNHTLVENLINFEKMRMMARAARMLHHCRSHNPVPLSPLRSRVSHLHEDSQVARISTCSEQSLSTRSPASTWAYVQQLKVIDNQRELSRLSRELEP
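Nucleotide exchange by EPAC1 (100 nM) on Rap1B–BODIPY-GDP (250 nM) in the presence of 50 uM GDP is tracked fluorescently at 480/540 nm over 30 min. Signals are normalized to a 6.5 mM cAMP control.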
EPAC2 agonist = EPAC2 (human) agonism; EPAC2 activation, biochemical qHTS; response scale: 100% = 6.5 mM cAMP response; Potency, µM (highest dose often 154 µM), for inactives: at the highest dose activation, most hits filed as activators; hit rate 0.079% among 360,000; also: nearly all actives have a fitted effect of over 50% in size
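Compounds were added across a concentration range to EPAC2 (100 nM), RAP1B-BODIPY-GDP (250 nM) and GDP (50 uM). After 5 min at room temperature, fluorescence was recorded at 5-min intervals for 30 min.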
EPAC1 antag = antagonists of human EPAC1 | O95398 | EPAC1 GEF assay, Rap1b-BODIPY-GDP exchange fluorescence | Potency, µM (doses to about 115 µM), for inactives: at the top dose activity change, negative = inhibition, usual class: inhibitors | hit rate 0.14% among 360,000 | AID 720709;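 also: plate controls were vehicle for no effect and positive control for full effect; nearly all actives have a fitted effect of over 50% in size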
EPAC2 antag = antagonists of human EPAC2. Q8WZA2. EPAC2 GEF exchange of Rap1B-BODIPY-GDP, fluorescence. Potency, µM (series often up to 114 µM), for inactives: top-dose activity, negative = inhibition, most hits filed as inhibitors. hit rate 0.18% among 360,000; also: % is scaled to controls: 0 for no effect and ±100 for the full control effect; nearly all actives have a fitted effect of over 45% in size
Starred values were filed as active, the others as inactive; ? = inconclusive. Calls follow the shape of the dose curve; as a rule, active = well fitted curve in the direction sought with a large enough effect; inconclusive = small, poorly fitted or top-dose-only effect, or another doubt; inactive = no such curve, though single readings can be large; an effect the other way counts as inactive or inconclusive. Potency is read from the fitted curve at half-maximal effect.

SMILES	EPAC1 agonist	EPAC2 agonist	EPAC1 antag	EPAC2 antag
CC[C@H]1C(c2ccc(F)cc2)=NN(c2ccccc2)[C@@H]1CO	-14.0%	3.0%	-13.8%	50.1µM*
Oc1ccccc1C=NNC(=S)NN=Cc1ccccc1O	8.7%	11.6%	79.4µM*	3.5%
COCOCCn1cc(CN2CCS(=O)(=O)N(Cc3ccc(-c4ccc(C)cc4)cc3)C(CC(C)C)C2=O)nn1 (centres undefined)	-18.4%	10.4%	-9.3%	?
CCc1nc2c(OCCC3CCCCC3)cccn2c1N(C)C(=O)c1cccs1	0.5%	13.7%	-20.4%	-23.5%
Cc1cc2nc(-c3ccc(F)cc3)c(CC(C)(C)C)n2c(C)c1Br	-17.6%	-1.6%	-13.5%	-13.6%
O=C(c1ccc(S(=O)(=O)Cc2cc(F)ccc2F)c([N+](=O)[O-])c1)N1CCOCC1	10.8%	2.6%	6.5%	5.1%
COc1ccc(OC)c(N(CCN2C(=O)c3ccccc3C2=O)C(=O)CCl)c1	2.6%	14.1%	-0.3%	-0.7%
Cc1cc(C)c(S(=O)(=O)/N=C2\C=C(Nc3ccc(C(=O)O)cc3)C(=O)c3ccccc32)c(C)c1	100µM*	4.1%	-4.9%	28.1%
CCS(=O)(=O)c1ccc2oc(=O)c(/C=C(\O)c3ccc(Cl)cc3)nc2c1	-4.2%	8.7%	-10.2%	1.8%
CC(C)(C)c1ccccc1NC(=O)Nc1nc(C(N)Cc2ccc(F)cc2)cs1 (centres undefined)	-12.2%	-4.5%	0.4%	3.6%
Cc1ccccc1/C=C/c1cc[n+](C)cc1	-0.2%	2.7%	-15.4%	6.7%
C=C1CCN(C(Cc2ccccc2)C(=O)OC)S(=O)(=O)c2ccc(F)cc21 (centres undefined)	-17.4%	11.9%	-19.5%	56.2µM*
NC(Cc1ccc(Cl)cc1)c1csc(NC(=O)NCC2CCCCC2)n1 (centres undefined)	-4.5%	8.3%	-15.8%	-2.1%
Cc1[nH]n(-c2ncc(-c3ccccc3)s2)c(=O)c1C(c1ccc(Br)cc1)C(C#N)C#N (centres undefined)	10.0%	2.7%	15.8µM*	-17.7%
O=C(O)COc1ccc2nsnc2c1Cl	3.4%	7.1%	2.9%	-7.3%
Cc1cc(/C=N/NC(N)=S)c(O)c(/C=N/NC(N)=S)c1	39.8µM*	?	-12.9%	25.0%
CCc1ccc(S(=O)(=O)/N=C2/C=C(Sc3ncn[nH]3)C(=O)c3ccccc32)cc1	0.7%	9.8%	?	39.8µM*
Cn1ccnc1C(O)c1ccccc1 (centres undefined)	7.1%	12.7%	-4.9%	10.5%
Cc1cccc(N2CCN(C3C(=O)Nc4ccccc4-n4nnnc43)CC2)c1C (centres undefined)	-0.8%	15.5%	-3.1%	-5.7%
N#Cc1ccc(C(=O)N2CCCCC2c2cc(C(=O)Nc3ccc4c(c3)OCO4)no2)cc1 (centres undefined)	2.6%	6.4%	-0.2%	-2.1%
CCN1C(=O)/C(=C/c2ccc(OCc3ccc(C(=O)O)cc3)c(Cl)c2)NC1=S	4.1%	10.8%	89.1µM*	26.2%
COc1ccc(-c2nc(NCCN(C)C)nc3ccsc23)c(C)c1	-20.7%	2.9%	3.6%	8.6%
O=C(O)c1ccc(Cl)c(S(=O)(=O)NC(Cc2c[nH]c3ccccc23)C(=O)O)c1 (centres undefined)	3.3%	12.4%	-6.5%	5.7%
Oc1cccc(/C=N/NC(=S)Nc2cccnc2)c1O	-7.3%	4.2%	11.2µM*	8.6%
Cc1[nH]c(=O)nc(SCc2cccc(Cl)c2)c1C#N	-1.3%	-4.5%	?	-0.7%
SMILES	EPAC1 agonist	EPAC2 agonist	EPAC1 antag	EPAC2 antag
O=C(O)c1cccc(N2C(=O)c3cccc4c(Cl)ccc(c34)C2=O)c1	2.5%	0.7%	-13.8%	-32.0%
Cc1cc2c(cc1C)-n1nnnc1C(N(C)Cc1ccccc1)C(=O)N2 (centres undefined)	-3.0%	5.6%	-11.5%	?
C/C(=N\NS(=O)(=O)c1ccccc1)c1cc(Cl)cc(Cl)c1O	-10.7%	3.9%	17.8µM*	?
O=C(/C=C/c1ccc([N+](=O)[O-])cc1)c1ccco1	-0.9%	16.0%	-3.6%	6.5%
COc1cccc(OCCOc2ccc(/C=C3\C(=N)N4N=C(S(C)(=O)=O)SC4=NC3=O)cc2OC)c1	0.6%	4.2%	70.8µM*	-3.0%
C/C(=N\NC(=O)CC#N)c1cc2ccc(O)cc2oc1=O	10.8%	112µM*	13.2%	241.0%
Oc1ccc(/C(Cc2ccccn2)=N\Nc2ccccc2)c(O)c1	19.4%	7.9%	?	44.7µM*
CCCCCCCCN1C(=O)[C@H](CC(=O)NCc2ccc(OC)c(OC)c2)C[C@@]2(C(=O)OC)CCCCC=C12	-24.5%	-9.6%	-27.9%	37.7µM*
C#CCOCCOCCOCCNc1nc(N2CCN(C(=O)CCCCCCCCCCNC(=O)[C@H](CCCCN)n3cc(C)nn3)CC2)nc(N2CCN(C(=O)CCCCCCCCCCNC(=O)[C@H](CCCN=C(N)N)n3cc(C[C@@H](C)CC)nn3)CC2)n1	5.2%	18.8%	50.1µM*	-20.9%
C(=C\c1ccccc1)/CN1CCN(C(c2cc3ccccc3o2)c2nnnn2C2CCCCC2)CC1 (centres undefined)	-4.4%	2.8%	-5.6%	1.0%
COC(=O)c1cc(C(=O)c2ccccc2)n2c(=O)/c(=C\N(C)C)sc12	5.4%	19.3%	-24.7%	-0.9%
O=C(N/C(=C/c1cccc(Br)c1)C(=O)N1CCCCC1)c1ccco1	-6.7%	9.1%	1.5%	-1.7%
Cc1cc(Br)cn2c(Cc3ccsc3)c(-c3ccc(F)cc3)nc12	-7.0%	8.7%	-2.2%	-12.3%
Cc1ccc(NC(=O)COC(=O)Cn2c(C)csc2=O)c([N+](=O)[O-])c1	100µM*	6.8%	-2.9%	12.2%
COc1cc(/C=C2\C(=N)N3N=C(S(C)(=O)=O)SC3=NC2=O)cc(OC)c1OCCOc1ccccc1C	4.2%	10.3%	50.1µM*	?
CCc1nnc(NS(=O)(=O)c2ccc(NC(=S)NC(=O)/C=C/c3ccc(F)cc3)cc2)s1	-6.3%	-1.1%	22.4µM*	-2.7%

Screening results deposited in PubChem BioAssay by National Center for Advancing Translational Sciences (NCATS).
